Here are results for 17 compounds from PubChem BioAssay.

A short description of assay [1]: hESC survival regulators, cell-based (AID 493140).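 Note: cells exposed to compounds for four days before counting.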 The following applies: human embryonic stem cell survival screen; stronger effect = higher value.
The nature of assay [2]: sensitizers of A549 cells to miR-34 induction, primary screen, imaging, A549 dox-inducible miR-34, nuclei and caspase counts (AID 1347080;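 active = compounds whose cell count with miR-34 switched on is under 0.7 times the count with it off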). The following applies: A549 miR-34 inducible, Hoechst nuclei count, 48 h.
Assay [3] in a line: inhibitors of Cryptococcus chitosan production, flow cytometry, Cibacron Brilliant Red staining (AID 1347148).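 Note: compound exposure lasted three days at 37 degrees C.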 The note with it: Cryptococcus neoformans chitosan, stronger effect = lower value; at 10 µM unless noted.
A short description of assay [4]: phospholipid biosynthesis inhibitors in animal cells, primary screen, cell-based, LOPAC library, screen 4 (AID 1347384). The following applies: phospholipid biosynthesis inhibition screen, at 10 µM.
Assay [5] in a line: viability rescue of complex I mutant cybrids, primary screen, cell-based, galactose medium, ATP luminescence (AID 1645843;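 active = z-score of at least 1.8 in each of two replicates, scored against plate mean and spread of sample wells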;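 note: positive z means more ATP and so rescue of galactose-driven cybrid death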). The note with it: complex I mutant cybrid cells, 72 h, stronger effect = higher value.
For assay [6], the system named is Hepatitis C virus NS3 helicase. The assay is described as follows: HCV NS3 helicase inhibitors, primary screen, biochemical, fluorescence polarization, LOPAC1280 library (AID 687035; in the data active = inhibition above about 37%). The following applies: Purified HCV NS3 helicase, Cy5-dT15 ssDNA binding fluorescence polarization; stronger effect = higher value; concentration not given here.
The nature of assay [7]: Cy5 fluorescence quenching or enhancement artefacts, artefact control for HCV NS3 helicase inhibitor project, biochemical, LOPAC1280 (AID 687037). The note with it: Cy5-DNA-NS3h complex fluorescence interference counterscreen. For orientation: Counterscreens check selectivity or assay interference.
Assay [8] is described as follows: survival rescue of mitochondrial mutant cells in low glucose, primary screen, MELAS cybrids, Rieske KO mouse fibroblasts, CellTiter-Glo (AID 1508586;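 active = mean z-score across replicates of 1.96 or higher in either the MELAS or the Rieske mutant cell line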;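 note: z relative to plate mean and SD of compound and empty wells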).
Assay [9] can be described thus: modifiers of HSF1 nuclear foci, imaging, Selleck Cancer Library (AID 1347162; in the data active = plate-normalised HSF1 focus index below about 0.46). The note with it: human cells, at 10 µM; SSMD: measured here: HSF1 foci SSMD mean; cell count: measured here: cell number; plate-normalised HSF1 focus index: stronger effect = lower value.
A short description of assay [10]: liver-stage malaria parasite growth inhibition, primary screen, cell-based, HepG2, luciferase luminescence, HepG2 viability (AID 624349; in the data active = parasite load remaining mostly below about 12%, no sharp cut-off; inactive = mostly above about 10%;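 note: 100% = mean of DMSO negative control wells on the same plate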). The following applies: P. berghei liver stage in HepG2, luciferase luminescence, concentration not given here; parasite load remaining: stronger effect = lower value; viability: measured here: HepG2 viability without parasites.
Assay [11] can be described thus: circadian clock period modulators, cell-based, LOPAC library, luminescence reporter (AID 2774).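 Note: values are relative to mean of DMSO wells on each plate.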 The note with it: circadian reporter cells, at 7 µM, actives lie on both sides.
Assay [12] concerns the target NAD(+) hydrolase SARM1 (Homo sapiens) (UniProt Q6SZW1). The assay is described as follows: SARM1 TIR NADase inhibitors, cell lysate, NAD-Glo luminescence (AID 1508614;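 active = compound whose remaining NAD level is above about 45 nM, limit read from the data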;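 note: higher remaining NAD means stronger inhibition of SARM1 NADase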). The note with it: SAM-TIR HEK293T lysate NADase, at 1 µM, stronger effect = higher value.
Where [13] appears, read: stronger effect = lower value, cell number ratio, induced over uninduced.
The mark [14] stands for this setting: measured here: relative caspase fold change +Dox/-Dox.
[15] abbreviates: measured here: total cells with miR-34 induction, stronger effect = lower value.
The mark [16] stands for this setting: measured here: total cells without miR-34 induction.
The mark [17] stands for this setting: MELAS cybrid survival, CellTiter-Glo 48 h, stronger effect = higher value.
The mark [18] stands for this setting: Rieske KO mouse fibroblast survival, CellTiter-Glo 72 h.

Each structure is given as a SMILES string. The source made the active and inactive calls. Unless noted, the rule behind the calls is not given here.

Sequence of NAD(+) hydrolase SARM1 (Homo sapiens) (Q6SZW1 whole entry, looked up): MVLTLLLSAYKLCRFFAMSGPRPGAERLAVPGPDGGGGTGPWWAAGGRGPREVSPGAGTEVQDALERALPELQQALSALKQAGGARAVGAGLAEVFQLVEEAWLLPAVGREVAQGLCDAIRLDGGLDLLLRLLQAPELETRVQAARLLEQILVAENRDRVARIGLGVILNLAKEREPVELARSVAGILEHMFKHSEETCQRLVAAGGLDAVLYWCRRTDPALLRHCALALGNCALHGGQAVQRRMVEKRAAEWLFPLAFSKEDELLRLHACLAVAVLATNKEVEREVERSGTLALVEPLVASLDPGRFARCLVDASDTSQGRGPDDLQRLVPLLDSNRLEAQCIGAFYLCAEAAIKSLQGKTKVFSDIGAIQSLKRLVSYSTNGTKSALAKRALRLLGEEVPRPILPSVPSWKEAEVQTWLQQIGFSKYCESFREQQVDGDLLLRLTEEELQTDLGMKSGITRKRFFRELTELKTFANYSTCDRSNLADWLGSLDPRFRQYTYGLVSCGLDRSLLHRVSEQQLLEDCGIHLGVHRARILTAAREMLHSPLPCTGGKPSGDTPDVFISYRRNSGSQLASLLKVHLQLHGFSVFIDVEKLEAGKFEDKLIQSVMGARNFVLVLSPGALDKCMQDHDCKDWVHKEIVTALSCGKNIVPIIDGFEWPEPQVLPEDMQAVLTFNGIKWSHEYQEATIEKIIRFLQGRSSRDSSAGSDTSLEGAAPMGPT

As to `CCCCC/C=C\C/C=C\C/C=C\C/C=C\CCCC(=O)O[C@@H](CO)COC(=O)CCCCCCCCCCCCCCCCC`, the survival in [1] is 92.4 (inactive). Moreover, the figures for the fold change in [2] (setting [13]) and in assay [2] (setting [14]) were 0.967 (inactive) and 1.14, respectively. Also, the cell count in [2] (setting [15]) stood at 5940; in [2] (setting [16]) it was 6140. Besides, the fold fluorescence in assay [3] is 5.53 (inactive).
On to `Fc1ccc2[nH]c(CN3CCN(c4ccccn4)CC3)cc2c1`, for which the fold change is 0.975 (inactive) in assay [2] (setting [13]) and 1.18 in assay [2] (setting [14]). In addition, the cell count worked out at 8710 in assay [2] (setting [15]) and 8930 in assay [2] (setting [16]). The compound was called inactive in assay [4]. In assay [5], the z-score is -1.13 (inactive).
With `O=C(CCSCc1ccco1)NNC(=O)N1Cc2ccccc2Oc2ccc(Cl)cc21`, the fold change was 0.969 (inactive) in [2] (setting [13]) and 0.669 in assay [2] (setting [14]). Also, the cell count was determined as 7850 in assay [2] (setting [15]) and 8100 in assay [2] (setting [16]). In assay [4], the outcome was inactive. For the same compound, in assay [5], the z-score is 1.58 (inactive).
The term inhibition denotes the drop in the measured response relative to a control, in per cent. For the compound `O=C1Nc2ccc(I)cc2C1=Cc1cc(Br)c(O)c(Br)c1`, in [6], the inhibition is -1% (inactive). In addition, the fluorescence ratio (interference) in assay [7] was 1 (inactive). Further, the fold change in assay [2] (setting [13]) is 1.04 (inactive); in assay [2] (setting [14]), 0.568. Moreover, the cell count in assay [2] (setting [15]) was 7930; in assay [2] (setting [16]), 7600. For the same compound, in assay [4], the call was inactive. In addition, the figures for the z-score in assay [8] (setting [17]) and in [8] (setting [18]) were -0.141 (inactive) and -0.283, respectively.
As to `CCCCC/C=C\CC1OC1C/C=C\C/C=C\CCCC(=O)O` (stereo not drawn), the survival in [1] was 104 (inactive). Further, the fold change was 1.05 (inactive) in assay [2] (setting [13]) and 1.1 in assay [2] (setting [14]). In addition, the figures for the cell count in assay [2] (setting [15]) and in assay [2] (setting [16]) were 5770 and 5500, respectively. The fold fluorescence in [3] is 6.17 [at 1 µM] (inactive).
For `COc1ccccc1CN[C@@H]1CCCN[C@@H]1c1ccccc1`, the fold change is 0.967 (inactive) in [2] (setting [13]) and 1.32 in [2] (setting [14]). In addition, the cell count in assay [2] (setting [15]) amounted to 9540; in [2] (setting [16]), 9860. Moreover, the compound was classed as inactive in assay [4]. Also, in [5], the z-score was -0.42 (inactive).
On to `C=CC(=O)N1CCCC(n2nc(-c3ccc(Oc4ccccc4)cc3)c3c(N)ncnc32)C1` (stereo not drawn), for which the figures for the fold change in assay [2] (setting [13]) and in [2] (setting [14]) were 0.863 (inactive) and 0.762, respectively. Besides, the cell count in assay [2] (setting [15]) was 7670; in assay [2] (setting [16]), 8890; in assay [9], 7290. For the same compound, the SSMD in assay [9] worked out at 2.74. Also, the plate-normalised HSF1 focus index in assay [9] was 1.17 (inactive). Further, the z-score was -0.153 (inactive) in [8] (setting [17]) and -0.517 in assay [8] (setting [18]).
Usually viability stands for a per cent measure of how many cells are alive, often set against a control. As to `CO/N=C(\C(=O)N[C@@H]1C(=O)N2C(C(=O)O)=C(COC(C)=O)CS[C@H]12)c1csc(N)n1`, the parasite load remaining in [10] is 16.7% (inactive). The same compound showed a viability in [10] of 71.5%. Moreover, the fold change was 0.894 (inactive) in assay [2] (setting [13]) and 1.17 in assay [2] (setting [14]). Besides, the cell count in assay [2] (setting [15]) came out at 9420; in [2] (setting [16]), 10500. In addition, the call in assay [4] was inactive. In addition, the z-score in [8] (setting [17]) is 0.329 (inactive); in assay [8] (setting [18]), 0.781; in assay [5], -0.18 (inactive).
For `COC(=O)C1=C(C)NC(C)=C(C(=O)OC)C1c1cccc(NC(=O)NCCCN2CCC(c3cccc(OC)c3)CC2)c1`, the fold change in assay [2] (setting [13]) was 1.58 (inactive); in [2] (setting [14]) it was 0.349. Besides, the cell count in assay [2] (setting [15]) stood at 2200; in [2] (setting [16]) it was 1390. For the same compound, the outcome in [4] was inactive. In addition, the z-score in [5] was -1.35 (inactive).
Regarding `NS(=O)(=O)c1ccc(-n2nc(C(F)(F)F)cc2-c2ccc(Cl)cc2)cc1`, the fold change in assay [2] (setting [13]) was 1.1 (inactive); in assay [2] (setting [14]) it was 0.617. Also, the values for the cell count in assay [2] (setting [15]) and in [2] (setting [16]) were 7530 and 6870, respectively. In assay [4], the result was inactive. For the same compound, in [5], the z-score is 2.57 (active).
Turning to `O=C1c2ccccc2C(=O)c2c(NCCc3ccc(O)cc3)ccc(NCCc3ccc(O)cc3)c21`, the inhibition in assay [6] is 13% (inactive). In addition, in assay [7], the fluorescence ratio (interference) is 1.1 (inactive). The values for the fold change in assay [2] (setting [13]) and in assay [2] (setting [14]) were 1.15 (inactive) and 1.12, respectively. The cell count in assay [2] (setting [15]) is 4510; in assay [2] (setting [16]), 3920; in assay [9], 6780. Moreover, the SSMD in assay [9] worked out at 0.452. Also, the plate-normalised HSF1 focus index in assay [9] was 1.04 (inactive). In addition, the call in assay [4] was active. Also, the z-score in [5] is -0.96 (inactive).
Consider `O=C(NOCC1CC1)c1cc(Br)c(F)c(F)c1Nc1ccc(I)cc1Cl`, for which the results for the fold change in assay [2] (setting [13]) and in assay [2] (setting [14]) were 1.16 (inactive) and 1.35, respectively. Also, the cell count in assay [2] (setting [15]) was 1380; in [2] (setting [16]) it was 1180. Further, the call in [4] was inactive. For the same compound, the z-score in [5] was -1.36 (inactive).
Consider `S=c1[nH]c(-c2ccccc2)cn1-c1ccccc1`, for which the fold change was 0.982 (inactive) in [2] (setting [13]) and 1.24 in [2] (setting [14]). The cell count in assay [2] (setting [15]) is 9110; in [2] (setting [16]) it was 9280. Also, the compound was called inactive in assay [4]. Besides, in assay [5], the z-score is -0.15 (inactive).
Turning to `N=C(N)SCCc1ccc(CCSC(=N)N)cc1`, the period change in assay [11] is -0.135 h (inactive). Also, the inhibition in assay [6] is -5% (inactive). For the same compound, in assay [7], the fluorescence ratio (interference) was 0.9 (inactive). Further, the figures for the fold change in assay [2] (setting [13]) and in [2] (setting [14]) were 1.11 (inactive) and 0.636, respectively. Also, the figures for the cell count in [2] (setting [15]), in assay [2] (setting [16]) and in assay [9] were 5830, 5230 and 7320, respectively. This compound had an SSMD in assay [9] of 1.43. For the same compound, in [9], the plate-normalised HSF1 focus index was 1.08 (inactive).
With `O=c1[nH]cnc2c1CN=N2`, the parasite load remaining in [10] is 22.2% (inactive). Further, the viability in [10] amounted to 60.5%. Further, the fold change is 0.891 (inactive) in assay [2] (setting [13]) and 1.16 in assay [2] (setting [14]). Further, the cell count amounted to 9860 in [2] (setting [15]) and 11100 in [2] (setting [16]). The result in assay [4] was inactive. The figures for the z-score in assay [8] (setting [17]), in assay [8] (setting [18]) and in assay [5] were 0.591 (inactive), 0.624 and 0.315 (inactive), respectively.
Turning to `CCOC(=O)[C@H](CCc1ccccc1)N[C@@H](C)C(=O)N1[C@H](C(=O)O)C[C@H]2CCCC[C@@H]21`, the inhibition in assay [6] is -4% (inactive). In addition, the fluorescence ratio (interference) in assay [7] is 1 (inactive). For the same compound, the fold change is 1.13 (inactive) in [2] (setting [13]) and 0.831 in [2] (setting [14]). The cell count in [2] (setting [15]) was found to be 11100; in assay [2] (setting [16]) it was 9850. The result in [4] was inactive. In assay [12], the remaining NAD is 10 nM (inactive). The z-score in [5] is 0.51 (inactive).
`CCCCC/C=C\C/C=C\C/C=C\C=C\[C@@H](O)CCCC(=O)O`: the survival in assay [1] was 128 (inactive). The fold change in [2] (setting [13]) was 0.957 (inactive); in [2] (setting [14]), 1.24. The figures for the cell count in assay [2] (setting [15]) and in assay [2] (setting [16]) were 5700 and 5960, respectively. Moreover, in [3], the fold fluorescence is 4.16 [at 1 µM] (inactive).
